Drawing on PubChem BioAssay (Tox21), this text covers Potency for 20 compounds.

Structures are written as SMILES. “And” between values parts separate entries of the source, which are not always exact repeats. Equal entries are not always repeated. Records with an inconclusive call do not appear. Some structures have more than one record in an assay (separate samples or runs), and their calls can disagree. The source made the active and inactive calls. Calls come from the whole dose curve; as a rule, active = well fitted curve in the direction sought with a large enough effect in the repeat runs; inconclusive = weak or mixed curves; inactive = no such curve, though single readings can be large; an effect the other way counts as inactive or inconclusive.

In assay [1] the target is Cytochrome P450 2C19 (Homo sapiens) (UniProt P33261). Nature of the assay: Cytochrome P450 Family 2 Subfamily C Member 19 (CYP2C19) small molecule antagonists: luciferase reporter qHTS assay (AID 1671197). Note: nearly all actives have a fitted effect of over 65% in size. Note: potency is the fitted concentration of half-maximal effect. A digest of the protocol: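 Enzyme-substrate mix with proluciferin substrate (P450-Glo CYP2C19 system) preincubated with compounds 10 min at room temperature; NADPH regeneration solution added, 37C for 1 h; detection reagent stops reaction, luminescence read after 20 min. Ketoconazole positive control.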
Cytochrome P450 2C19 (Homo sapiens), sequence (P33261 whole entry, looked up): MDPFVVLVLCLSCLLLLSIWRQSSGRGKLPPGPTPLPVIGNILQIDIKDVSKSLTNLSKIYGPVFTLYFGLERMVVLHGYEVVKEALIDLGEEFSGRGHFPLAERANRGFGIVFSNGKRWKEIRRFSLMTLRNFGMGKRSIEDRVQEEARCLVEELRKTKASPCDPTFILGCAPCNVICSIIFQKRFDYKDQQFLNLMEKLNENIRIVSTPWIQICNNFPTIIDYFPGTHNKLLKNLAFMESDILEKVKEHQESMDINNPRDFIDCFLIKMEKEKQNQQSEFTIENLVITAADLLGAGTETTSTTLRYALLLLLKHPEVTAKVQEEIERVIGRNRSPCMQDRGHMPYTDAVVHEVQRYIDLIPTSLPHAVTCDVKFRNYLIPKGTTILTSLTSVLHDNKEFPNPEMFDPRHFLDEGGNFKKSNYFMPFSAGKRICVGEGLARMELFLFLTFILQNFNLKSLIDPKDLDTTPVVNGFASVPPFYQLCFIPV
(In a reporter assay the amount or activity of a reporter protein is the signal.)

Assay [2] deals with Cytochrome P450 2C9 (Homo sapiens) (UniProt P11712). Briefly: Cytochrome P450 Family 2 Subfamily C Member 9 (CYP2C9) small molecule antagonists: luciferase reporter qHTS assay (AID 1671198). Note: nearly all actives have a fitted effect of over 50% in size. Note: potency is the fitted concentration of half-maximal effect. A digest of the protocol:
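CYP2C9 activity was measured with a P450-Glo proluciferin substrate. Enzyme–substrate mix was held with compound for 10 min at room temperature, then NADPH regeneration solution was added for 1 h at 37C. Luciferin product was read as luminescence.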

In assay [3] the target is Cytochrome P450 1A2 (Homo sapiens) (UniProt P05177). Nature of the assay: Cytochrome P450 Family 1 Subfamily A Member 2 (CYP1A2) small molecule antagonists: luciferase reporter qHTS assay (AID 1671199). Note: nearly all actives have a fitted effect of over 50% in size. Note: potency is the fitted concentration of half-maximal effect. An outline of the steps:
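Quantitative high-throughput format using the P450-Glo CYP1A2 system. Reaction initiated by NADPH regeneration solution, 1 h at room temperature, then stopped with detection reagent; luminescence measured 20 min later.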

In assay [4] the target is Voltage-gated inwardly rectifying potassium channel KCNH2 (Homo sapiens) (UniProt Q12809). Nature of the assay: Human Ether-a-go-go-Related Gene (hERG) channel small molecule antagonists: fluorescence cell-based qHTS assay (AID 1671200).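 Note: hERG-expressing U2OS cells given a thallium stimulus after FluxOR II dye loading; series mostly up to about 77 µM; nearly all actives have a fitted effect of over 50% in size.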 An outline of the steps: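 Fluorescence at 540 nm emission (480 nm excitation) was recorded kinetically for 2 min at 1-second intervals once the thallium-containing stimulus reached cells previously loaded with FluxOR II dye.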
Voltage-gated inwardly rectifying potassium channel KCNH2 (Homo sapiens), sequence (Q12809 whole entry, looked up): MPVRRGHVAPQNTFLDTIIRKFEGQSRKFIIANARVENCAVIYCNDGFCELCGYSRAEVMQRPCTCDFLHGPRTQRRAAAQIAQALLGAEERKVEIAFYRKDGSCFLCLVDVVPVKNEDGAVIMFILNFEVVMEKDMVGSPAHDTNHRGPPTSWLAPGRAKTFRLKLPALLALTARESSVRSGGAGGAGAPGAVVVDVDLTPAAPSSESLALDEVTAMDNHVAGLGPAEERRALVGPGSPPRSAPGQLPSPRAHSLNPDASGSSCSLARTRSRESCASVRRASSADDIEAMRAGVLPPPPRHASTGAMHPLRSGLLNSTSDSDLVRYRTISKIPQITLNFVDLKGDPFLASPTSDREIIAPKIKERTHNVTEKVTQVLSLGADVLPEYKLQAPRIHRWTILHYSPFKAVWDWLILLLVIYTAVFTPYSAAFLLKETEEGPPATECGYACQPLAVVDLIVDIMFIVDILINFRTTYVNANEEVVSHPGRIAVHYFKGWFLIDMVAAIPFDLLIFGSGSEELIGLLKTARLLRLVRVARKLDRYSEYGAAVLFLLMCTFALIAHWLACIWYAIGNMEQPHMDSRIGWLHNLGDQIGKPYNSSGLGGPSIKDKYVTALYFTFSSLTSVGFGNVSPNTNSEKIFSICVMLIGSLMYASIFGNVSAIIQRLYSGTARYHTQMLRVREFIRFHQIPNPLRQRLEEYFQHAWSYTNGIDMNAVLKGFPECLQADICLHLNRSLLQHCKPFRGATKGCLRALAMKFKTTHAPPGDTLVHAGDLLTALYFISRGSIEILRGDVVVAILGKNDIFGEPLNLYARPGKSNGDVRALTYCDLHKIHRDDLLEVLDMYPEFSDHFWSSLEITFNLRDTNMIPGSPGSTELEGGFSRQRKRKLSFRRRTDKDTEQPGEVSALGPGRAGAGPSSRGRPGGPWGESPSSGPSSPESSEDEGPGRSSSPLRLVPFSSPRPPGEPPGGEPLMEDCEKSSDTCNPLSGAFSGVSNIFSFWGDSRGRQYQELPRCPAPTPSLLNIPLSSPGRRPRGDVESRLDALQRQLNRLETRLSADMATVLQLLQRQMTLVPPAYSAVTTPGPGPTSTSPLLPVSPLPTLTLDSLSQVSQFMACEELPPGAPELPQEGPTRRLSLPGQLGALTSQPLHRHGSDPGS
On the technique in general: The hERG channel carries a current that helps repolarise heart muscle cells.

Assay [5] concerns the target Cytochrome P450 3A4 (Homo sapiens) (UniProt P08684). Nature of the assay: Cytochrome P450 Family 3 Subfamily A Member 4 (CYP3A4) small molecule antagonists: luciferase reporter qHTS assay (AID 1671201). Note: nearly all actives have a fitted effect of over 50% in size. Note: potency is the fitted concentration of half-maximal effect. An outline of the steps: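 qHTS, 1536-well. CYP3A4 + proluciferin substrate, cpd 10 min RT → NADPH regen 1 h RT → detection reagent 20 min → luminescence (RLU). Ketoconazole positive control.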

Cytochrome P450 2C9 (Homo sapiens), sequence (P11712 whole entry, looked up): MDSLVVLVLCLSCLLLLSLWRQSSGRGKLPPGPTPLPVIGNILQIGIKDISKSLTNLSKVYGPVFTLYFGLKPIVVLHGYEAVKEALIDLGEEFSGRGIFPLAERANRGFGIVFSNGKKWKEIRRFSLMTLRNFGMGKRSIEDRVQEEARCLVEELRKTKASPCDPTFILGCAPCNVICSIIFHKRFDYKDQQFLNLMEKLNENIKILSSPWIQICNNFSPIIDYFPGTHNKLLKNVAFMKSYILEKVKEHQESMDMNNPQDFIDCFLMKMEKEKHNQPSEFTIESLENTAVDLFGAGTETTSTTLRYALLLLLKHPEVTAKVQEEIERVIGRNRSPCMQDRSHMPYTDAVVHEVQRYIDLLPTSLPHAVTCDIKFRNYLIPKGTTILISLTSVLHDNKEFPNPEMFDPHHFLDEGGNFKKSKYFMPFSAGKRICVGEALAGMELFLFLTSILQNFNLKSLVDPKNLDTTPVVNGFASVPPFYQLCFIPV
Cytochrome P450 3A4 (Homo sapiens), sequence (P08684 whole entry, looked up): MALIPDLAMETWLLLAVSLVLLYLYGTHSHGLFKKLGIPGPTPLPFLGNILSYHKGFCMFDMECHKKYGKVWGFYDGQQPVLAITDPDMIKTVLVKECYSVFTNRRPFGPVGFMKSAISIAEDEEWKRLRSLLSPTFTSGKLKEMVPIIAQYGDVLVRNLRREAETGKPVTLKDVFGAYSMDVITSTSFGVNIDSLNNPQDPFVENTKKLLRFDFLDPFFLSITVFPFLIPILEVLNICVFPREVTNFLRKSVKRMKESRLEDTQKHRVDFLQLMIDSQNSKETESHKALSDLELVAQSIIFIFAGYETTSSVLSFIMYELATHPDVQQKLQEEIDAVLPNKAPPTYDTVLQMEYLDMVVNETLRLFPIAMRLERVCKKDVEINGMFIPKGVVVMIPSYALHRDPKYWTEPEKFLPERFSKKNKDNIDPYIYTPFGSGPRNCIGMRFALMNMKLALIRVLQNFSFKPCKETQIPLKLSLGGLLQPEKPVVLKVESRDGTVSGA
Cytochrome P450 1A2 (Homo sapiens), sequence (P05177 whole entry, looked up): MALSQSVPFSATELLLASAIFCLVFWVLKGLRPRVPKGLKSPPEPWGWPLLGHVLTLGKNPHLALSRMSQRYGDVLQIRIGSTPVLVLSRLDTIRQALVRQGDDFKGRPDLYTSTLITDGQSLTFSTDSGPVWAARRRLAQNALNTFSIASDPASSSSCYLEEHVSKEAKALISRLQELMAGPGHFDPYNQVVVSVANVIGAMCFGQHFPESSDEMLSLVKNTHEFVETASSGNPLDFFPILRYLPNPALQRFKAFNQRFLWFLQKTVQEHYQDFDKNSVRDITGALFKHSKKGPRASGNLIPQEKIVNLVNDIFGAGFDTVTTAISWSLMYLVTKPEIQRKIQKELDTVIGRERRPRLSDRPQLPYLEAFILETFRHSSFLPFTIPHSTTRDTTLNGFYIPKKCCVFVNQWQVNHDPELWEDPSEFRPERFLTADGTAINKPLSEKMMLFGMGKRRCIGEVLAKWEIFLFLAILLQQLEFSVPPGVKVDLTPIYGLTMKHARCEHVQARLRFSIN

`S=C(NC1CCCCC1)NC1CCCCC1`: the Potency in assay [1] is 7.81 µM (active) and 8.94 µM (active); in assay [2] it was 12.4 µM (active) and 35.6 µM (active); in assay [3], 78.1 µM (active) and inactive; in assay [5] it was 17.5 µM (active) and 28.3 µM (active). For the same compound, in assay [4], the Potency result was “inactive”.

Regarding `CC(C)Oc1ccc2c(=O)c(-c3ccccc3)coc2c1`, the Potency result in assay [1], in assay [4] and in assay [5] was “inactive” throughout. For the same compound, the Potency is 17.4 µM (active) and 27.5 µM (active) in assay [2]; 12.3 µM (active) and 6.45 µM (active) in assay [3].

Consider `COC(C)COC(C)COC(C)CO` (centres undefined), for which the Potency entry in assay [1], in assay [3], in assay [4] and in assay [5] was “inactive” in each case. In addition, in assay [2], the Potency is 22.4 µM (active).

For `CCCCC(CC)COP(=O)(OCC(CC)CCCC)OCC(CC)CCCC` (centres undefined), the Potency entry in assay [1] was “inactive and 71 µM (active)”; in assay [5], “inactive and 5.64 µM (active)”. Also, the Potency entry in assay [2], in assay [3] and in assay [4] was “inactive” throughout.

Regarding `C/C=C/C(=O)O`, the Potency entry in assay [1], in assay [2], in assay [3], in assay [4] and in assay [5] was “inactive” throughout.

`O=S(=O)(O)c1ccc(O)cc1`: the Potency result in assay [1], in assay [2], in assay [3], in assay [4] and in assay [5] was “inactive” each time.

In the case of `CC(C)OB(OC(C)C)OC(C)C`, the Potency in assay [1] is 40 µM (active) and inactive. For the same compound, the Potency result in assay [2], in assay [3], in assay [4] and in assay [5] was “inactive” each time.

As for `COc1ccc(C(=O)CC(=O)c2ccc(C(C)(C)C)cc2)cc1`, the Potency in assay [1] is 8.57 µM (active) and inactive; in assay [2], 21.5 µM (active); in assay [3] it was 34.1 µM (active). In addition, the Potency entry in assay [4] and in assay [5] was “inactive” throughout.

Turning to `c1cc(-c2ccncc2)ccn1`, the Potency in assay [1] is 35.9 µM (active); in assay [2], 40.3 µM (active) and 35.6 µM (active); in assay [3], 40.3 µM (active) and 35.6 µM (active). The Potency entry in assay [4] and in assay [5] was “inactive” in each case.

Take `CC(=O)CC/C=C(\C)CCC=C(C)C`: the Potency entry in assay [1] was “inactive and 39.9 µM (active)”; in assay [2], “inactive and 35.6 µM (active)”; in assay [3] it was “inactive and 39.9 µM (active)”; in assay [5], “inactive and 17.8 µM (active)”. The Potency result in assay [4] is “inactive”.

As for `CCC(C)CO` (centres undefined), the Potency in assay [1] was 35.1 µM (active) and inactive. Further, the Potency result in assay [2], in assay [3], in assay [4] and in assay [5] was “inactive” each time.

As for `OC[C@H]1O[C@@H]2O[C@H]3[C@H](O)[C@@H](O)[C@@H](O[C@H]4[C@H](O)[C@@H](O)[C@@H](O[C@H]5[C@H](O)[C@@H](O)[C@@H](O[C@H]6[C@H](O)[C@@H](O)[C@@H](O[C@H]7[C@H](O)[C@@H](O)[C@@H](O[C@H]8[C@H](O)[C@@H](O)[C@@H](O[C@H]1[C@H](O)[C@H]2O)O[C@@H]8CO)O[C@@H]7CO)O[C@@H]6CO)O[C@@H]5CO)O[C@@H]4CO)O[C@@H]3CO`, in assay [1], the Potency was 31.8 µM (active) and inactive. Further, the Potency result in assay [2], in assay [3], in assay [4] and in assay [5] was “inactive” throughout.

On to `Cc1cccc([N+](=O)[O-])c1C`, for which the Potency result in assay [1], in assay [2], in assay [3], in assay [4] and in assay [5] was “inactive” each time.

For the compound `O=C(/C=C/c1ccccc1)OCc1ccccc1`, the Potency was 17.8 µM (active) and 9.77 µM (active) in assay [1]; 17.8 µM (active) and 13.8 µM (active) in assay [2]; 11.2 µM (active) and 6.92 µM (active) in assay [3]. Moreover, the Potency entry in assay [5] is “inactive”.

`Nc1ncnc2nc[nH]c12`: the Potency result in assay [1], in assay [2], in assay [3], in assay [4] and in assay [5] was “inactive” throughout.

For the compound `O=C(Nc1ccc(Cl)cc1)Nc1ccc(Cl)c(Cl)c1`, the Potency in assay [1] is 5 µM (active) and 7.1 µM (active) and 8.71 µM (active); in assay [2], 5 µM (active) and 5.64 µM (active) and 4.9 µM (active); in assay [3], 17.8 µM (active) and 22.4 µM (active) and 17.4 µM (active). The Potency entry in assay [4] and in assay [5] was “inactive” each time.

For the compound `O=Cc1ccccc1O`, the Potency result in assay [1], in assay [2], in assay [3], in assay [4] and in assay [5] was “inactive” each time.

For the compound `CCCCC(CC)COCC1CO1` (centres undefined), the Potency result in assay [1], in assay [2], in assay [3], in assay [4] and in assay [5] was “inactive” in each case.

Take `CCOC(=O)C(C#N)=C(c1ccccc1)c1ccccc1`: the Potency in assay [1] is 5.64 µM (active) and 4.9 µM (active); in assay [2], 5.03 µM (active) and 4.9 µM (active); in assay [3] it was 3.56 µM (active) and 1.62 µM (active). The Potency result in assay [4] and in assay [5] was “inactive” in each case.

`O=CCCCC=O`: the Potency result in assay [1], in assay [2], in assay [3], in assay [4] and in assay [5] was “inactive” throughout.
